Here are results for 16 molecules from PubChem BioAssay (NCI).

Each structure is given as a SMILES string. About 83,000 compounds went through this panel and 20% of them were active in at least one assay; those are over-represented in the sample as a whole.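 Cells were grown in 96-well plates and exposed to the test compound at a single concentration for 48 hours; results are reported as percent growth, with values below 10 considered active.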 Unmarked numbers belong to inactive results. The source made the active and inactive calls.

Test systems include T-47D breast; BT-549 breast; MDA-MB-435 melanoma; SW-620 colon; MCF7 breast; HCT-116 colon; HCC-2998 colon; KM12 colon.
Common to all, as to assay: NCI-60 one-dose screen, 48 h (100 = growth as untreated, 0 = no growth, -100 = all killed)
Common to all, as to details: 10 µM unless noted

In the case of `O=C(NC(Cc1nnc2n(Cc3ccccc3)c(=O)c3c4c(sc3n12)CCCC4)c1ccc(Cl)cc1)c1ccccc1` (centres undefined), the growth with T-47D breast is 85.3%; in the assay on BT-549 breast, 107%; in the assay on MDA-MB-435 melanoma, 56.8%; in the assay with SW-620 colon it was 73.1%; in the assay with MCF7 breast it was 84.9%; in the assay on HCT-116 colon, 87.1%. Besides, the growth was 68.5% with HCC-2998 colon and 98.7% in the assay on KM12 colon.
As to `CCN1CCN(c2nc(C)cc(NCc3cc(Nc4ccnc5cc(Cl)ccc45)ccc3F)n2)CC1`, the growth was -24.3% (active) with T-47D breast; 36.1% in the assay on BT-549 breast; -88.4% (active) in the assay on MDA-MB-435 melanoma; 11.5% in the assay on SW-620 colon; 1.98% (active) in the assay on MCF7 breast; 2.33% (active) in the assay with HCT-116 colon. Besides, the growth is -34.9% (active) in the assay with HCC-2998 colon and 26.9% in the assay with KM12 colon.
As for `C#CCOc1nc(C)cc(C)c1C#N`, the growth in the assay on T-47D breast was 96.2%; in the assay with BT-549 breast it was 106%; in the assay with MDA-MB-435 melanoma, 99.9%; in the assay with SW-620 colon, 96.5%; in the assay with MCF7 breast, 95.5%; in the assay with HCT-116 colon, 99.4%. Also, the growth in the assay with HCC-2998 colon is 103%; with KM12 colon, 102%.
Consider `O=C(c1ccccc1)c1c(/C=C/c2ccc(Cl)cc2)nc2ccccc2c1/C=C/c1cccs1`, for which the growth is 94.6% in the assay with T-47D breast; 99.3% in the assay on BT-549 breast; 99.1% in the assay on MDA-MB-435 melanoma; 110% with SW-620 colon; 92.3% in the assay on MCF7 breast; 95.8% in the assay on HCT-116 colon. Further, the results for the growth with HCC-2998 colon and in the assay with KM12 colon were 103% and 99.3%, respectively.
As to `COc1ccc(-c2nc3sccn3c2-c2cc(-c3cc(OC)c(OC)c(OC)c3)on2)cc1`, the growth in the assay on T-47D breast is 51.9%; in the assay with BT-549 breast it was 98.6%; with MDA-MB-435 melanoma, 102%; with SW-620 colon, 105%; with MCF7 breast it was 88.5%; in the assay with HCT-116 colon it was 85.5%. Also, the figures for the growth in the assay with HCC-2998 colon and in the assay on KM12 colon were 98.2% and 90.5%, respectively.
Turning to `COc1ccc(C2c3ccc4ccccc4c3Oc3nc(C)[nH]c(=O)c32)cc1` (centres undefined), the growth was 92.2% in the assay on T-47D breast; 109% in the assay on BT-549 breast; 42.4% in the assay with MDA-MB-435 melanoma; 97.4% in the assay with SW-620 colon; 96.1% in the assay on MCF7 breast; 107% with HCT-116 colon. Further, the growth was 103% in the assay on HCC-2998 colon and 98.6% in the assay on KM12 colon.
On to `CC(=O)[C@@H]1CC[C@]2(COS(=O)(=O)c3ccc(C)cc3)CC[C@]3(C)[C@H](CC[C@@H]4[C@@]5(C)CCCNC(C)(C)[C@@H]5CC[C@]43C)[C@@H]12`, for which the growth with T-47D breast was 49.7%; in the assay on BT-549 breast, 82.6%; in the assay with MDA-MB-435 melanoma, 52.2%; in the assay on SW-620 colon, 9.71% (active); with MCF7 breast it was 58.2%; with HCT-116 colon, 32.8%. The growth is 26.6% in the assay with HCC-2998 colon and 52.3% in the assay with KM12 colon.
Consider `COc1ccc(N=C(c2ccccc2)C2C(=O)c3ccccc3C2=O)cc1`, for which the growth in the assay with T-47D breast was 78%; with BT-549 breast it was 74.3%; in the assay on MDA-MB-435 melanoma it was 58.6%; with SW-620 colon, 71.4%; in the assay on MCF7 breast, 84.6%; in the assay with HCT-116 colon it was 81.2%. Besides, the values for the growth in the assay on HCC-2998 colon and in the assay on KM12 colon were 112% and 100%, respectively.
In the case of `CCCCCCCCCCN(CCCCCCCCCC)CC(=O)c1ccc2cc(Br)c3ccccc3c2c1`, the growth in the assay with T-47D breast is 72.1%; in the assay on BT-549 breast, 72%; in the assay with MDA-MB-435 melanoma, 33.3%; in the assay with SW-620 colon, -94.2% (active); with MCF7 breast, 99%; in the assay with HCT-116 colon it was -22.8% (active). Further, in the assay on KM12 colon, the growth was -13.9% (active).
Consider `Cc1cc(C(=O)c2ccccc2)c(C)c2c1[nH]c1ccc(Cl)cc12`, for which the growth in the assay with BT-549 breast was 5.82% (active); in the assay on MDA-MB-435 melanoma, -25.4% (active); with SW-620 colon, 26.3%; in the assay on MCF7 breast, 13.1%; in the assay with HCT-116 colon, 5.1% (active); with HCC-2998 colon, 21.8%. Moreover, the growth in the assay with KM12 colon was 0.781% (active).
For the molecule `COc1cc(C(=O)c2cc(C)c3[nH]c4ccc(Cl)cc4c3c2C)cc(OC)c1OC`, the growth in the assay on BT-549 breast is 14.4%; with MDA-MB-435 melanoma it was -21.7% (active); with SW-620 colon it was 25.7%; in the assay on MCF7 breast, 13.9%; with HCT-116 colon, 3.67% (active); in the assay on HCC-2998 colon, 14.2%. Besides, in the assay on KM12 colon, the growth is -5.01% (active).
With `COc1ccc2c(c1)C(=O)/C(=C/c1cccc(OCC(=O)Nc3nc(C)c(C)s3)c1)O2`, the growth in the assay with BT-549 breast was -81.9% (active); with MDA-MB-435 melanoma it was 15.3%; in the assay on SW-620 colon, -76.9% (active); in the assay on MCF7 breast, 40.5%; with HCT-116 colon it was -96.5% (active); with KM12 colon, 9.4% (active).
As for `O=Cc1c[nH]c2ccc(-c3csc4ccccc34)cc12`, the growth in the assay with BT-549 breast is 38.5%; in the assay with MDA-MB-435 melanoma, -17.5% (active); in the assay with SW-620 colon, 15.6%; with MCF7 breast, 40.2%; in the assay on HCT-116 colon it was 21.2%; in the assay with HCC-2998 colon it was 13.4%. Also, the growth with KM12 colon was 2.08% (active).
Regarding `COc1cccc(/C=C/C(=O)c2c(C)nc3ccccc3c2/C=C/c2ccc(C)cc2)c1OC`, the growth in the assay on BT-549 breast was 69.1%; with MDA-MB-435 melanoma, 55.5%; in the assay on SW-620 colon, 31%; in the assay with MCF7 breast, 13.8%; in the assay on HCT-116 colon it was 8.38% (active); in the assay on HCC-2998 colon, 36.4%. Moreover, in the assay with KM12 colon, the growth is 65.6%.
For the molecule `Cc1ccc(/C=C2\C(=O)N(C)c3ccc(S(=O)(=O)Nc4ccc(C(C)(C)C)cc4)cc32)s1`, the growth is 87.4% in the assay with BT-549 breast; 69.1% with MDA-MB-435 melanoma; 50.4% in the assay on SW-620 colon; 54.6% in the assay with MCF7 breast; 37.2% in the assay with HCT-116 colon; 85% in the assay on HCC-2998 colon. For the same molecule, the growth with KM12 colon was 59.9%.
Regarding `Cn1c2c(c3ccc(Cl)c(Cl)c31)C(C#N)C1(CCNCC1)NC2=O` (centres undefined), the growth in the assay on BT-549 breast was 45%; with MDA-MB-435 melanoma, 5.97% (active); in the assay on SW-620 colon, 30.5%; in the assay on MCF7 breast, -12.3% (active); in the assay with HCT-116 colon, 13%; in the assay on HCC-2998 colon, -17.8% (active). Besides, the growth with KM12 colon is 31.7%.
